Consider 86 sequences from the supplement of paper PMC3334620.

Over roughly 33,000 sequences, “E-score (-0.5 to 0.5)” has its median near -0.012; the highest 2% begin near 0.27. The list comes from a sample in which the highest values are over-represented; it also holds similar and randomly drawn sequences.

In the assay the target is T1, Vhr1 (UniProt P40522).
T1 sequence: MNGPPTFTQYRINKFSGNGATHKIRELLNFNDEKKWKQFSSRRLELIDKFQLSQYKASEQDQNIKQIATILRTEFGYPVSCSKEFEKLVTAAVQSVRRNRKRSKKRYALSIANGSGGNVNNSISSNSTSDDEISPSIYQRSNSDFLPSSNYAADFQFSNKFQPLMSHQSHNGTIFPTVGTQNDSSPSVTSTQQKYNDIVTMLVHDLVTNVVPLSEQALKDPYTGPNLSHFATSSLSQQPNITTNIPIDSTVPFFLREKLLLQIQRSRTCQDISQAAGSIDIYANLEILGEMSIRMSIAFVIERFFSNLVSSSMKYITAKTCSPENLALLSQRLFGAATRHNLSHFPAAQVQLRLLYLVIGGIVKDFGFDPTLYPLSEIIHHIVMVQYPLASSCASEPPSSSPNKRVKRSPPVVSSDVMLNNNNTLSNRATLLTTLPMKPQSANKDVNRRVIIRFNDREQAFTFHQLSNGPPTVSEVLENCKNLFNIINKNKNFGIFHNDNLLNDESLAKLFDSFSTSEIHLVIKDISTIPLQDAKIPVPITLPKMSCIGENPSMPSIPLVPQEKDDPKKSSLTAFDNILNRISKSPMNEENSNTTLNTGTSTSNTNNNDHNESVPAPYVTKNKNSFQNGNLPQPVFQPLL
Put plainly: PBM E-score (8-mer binding enrichment) (E-score (-0.5 to 0.5)); higher = stronger / more preferred TF binding. The note with it: protein concentration: 200 nM; construct: GST-full length. The method in brief:
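Bound GST-tagged yeast transcription factors, applied at about 100-200 nM to double-stranded universal all-10-mer Agilent arrays, were detected with fluorescent anti-GST. Scans were normalised with masliner. A modified Wilcoxon-Mann-Whitney statistic, the E-score, was assigned to each ungapped eight-base word pooled with its reverse complement by the Universal PBM Analysis Suite.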
As for ATTGTTTC, the “PBM E-score” value worked out at 0.217.

In the case of ATCAGTCG, the “PBM E-score” value turned out to be 0.23. ATGAGATA: the “PBM E-score” value turned out to be 0.134. As for CGTCGCGA, the “PBM E-score” value is 0.181. GCTGTCCC: the “PBM E-score” value is -0.206. As for CTCACGCC, the figure is 0.239. In the case of CGTAATCC, the “PBM E-score” value is -0.104.

With AGTGAGTC, the “PBM E-score” value is 0.466. For CTGTGTTA, the “PBM E-score” value was determined as 0.169. Next, ACATGAGA: 0.273. As to ATGTGCGC, the “PBM E-score” value turned out to be -0.0331. As for GCGACTTA, the “PBM E-score” value was -0.104. As to CTCCCCGC, the “PBM E-score” value is 0.325. Regarding CAACATGG, the “PBM E-score” value was determined as 0.0395. Turning to CGAGCAGA, the “PBM E-score” value was 0.0217.

On to GCCCATGA, for which the “PBM E-score” value was 0.262. As to CTTGATTA, the “PBM E-score” value was 0.0605. Take GGCAGTAA: the “PBM E-score” value worked out at 0.125.

Take ATATATAT: the “PBM E-score” value amounted to 0.324.

On to CGTCACAG, for which the “PBM E-score” value was found to be 0.152. As for ACTCACAA, the figure is 0.286; as for GGTAGTCA, 0.427; as for GTGACTAA, 0.428. As for CACCTAGA, the figure is -0.0265; as for AGCCATGA, 0.228; as for CATCAACG, 0.131.

Consider ACTATATA, for which the “PBM E-score” value was 0.274. With GTACATAC, the “PBM E-score” value was 0.119.

Consider CCCAACCC, for which the “PBM E-score” value was 0.118. As for GGCAAGAC, the “PBM E-score” value was -0.138. For the sequence ACTCATAA, the “PBM E-score” value is 0.164.

Turning to AATCATGG, the “PBM E-score” value amounted to 0.387. As to TTAGTCAA, the “PBM E-score” value is 0.168. ATGTGTGG: the “PBM E-score” value worked out at 0.08.

For CCCGAGTA, the “PBM E-score” value came out at 0.184. For the sequence AAGCTTCC, the “PBM E-score” value was -0.37.

With GAGACACA, the “PBM E-score” value was 0.14. With AAAGACGC, the “PBM E-score” value was found to be -0.154. Turning to AGACTAAC, the “PBM E-score” value stood at 0.0491. On to ACGACTAC, for which the “PBM E-score” value worked out at 0.209. For TGAAATAA, the “PBM E-score” value is -0.158. As for ACAGTATA, the figure is 0.11; as for TGGACACA, 0.0645; as for CCACACAC, 0.143. In the case of AACCCACC, the “PBM E-score” value came to 0.313.

Take CGAGATTA: the “PBM E-score” value came out at 0.0687. As for AGAGCGAC, the figure is 0.0123; as for CGATTTTA, -0.0769; as for AGTCATCA, 0.439. With GAGGGCTA, the “PBM E-score” value was -0.228. As for CCGACTGC, the “PBM E-score” value was 0.126. As to CCGGCCGG, the “PBM E-score” value amounted to 0.282.

For CGATGAAA, the “PBM E-score” value is -0.0595.

On to GCTCCTCA, for which the “PBM E-score” value came out at -0.363.

For AATCAGGT, the “PBM E-score” value amounted to 0.268. ACCCACCG: the “PBM E-score” value was 0.256. Consider GCTATATA, for which the “PBM E-score” value was determined as 0.0669. CTAGTGGA: the “PBM E-score” value is -0.162. Turning to TGACTACA, the “PBM E-score” value came out at 0.359. Take ACATGAGG: the “PBM E-score” value amounted to -0.0901. With TGCAGCAA, the “PBM E-score” value was found to be 0.114. CTCTCAAC: the “PBM E-score” value came out at 0.00283. As to ATGGAATA, the “PBM E-score” value turned out to be 0.117. As for CAGTTGCG, the figure is 0.107; as for ATGGTCGA, -0.0168; as for GAGCCAAC, -0.0688. As for AACCAGGA, the figure is -0.00068; as for GCATCATA, 0.136; as for CGCCACGA, -0.0781. Regarding ATTGAGTG, the “PBM E-score” value was 0.202. ACAACGCT: the “PBM E-score” value was 0.0591. With CCCCACCG, the “PBM E-score” value worked out at 0.188. With ACTCTCAC, the “PBM E-score” value was 0.115. As to AACCTGAG, the “PBM E-score” value is -0.0364. On to ACAAGAGT, for which the “PBM E-score” value was determined as 0.108.

For ATGATACA, the “PBM E-score” value was found to be 0.289. Next, AGATCTGC: -0.0821; GACAGACC: -0.067; CTGGTAAC: 0.0684. Regarding CATTCGCG, the “PBM E-score” value was 0.279. With AACAGGAT, the “PBM E-score” value was -0.0425.

With CATGAGTC, the “PBM E-score” value worked out at 0.477. Consider GGAAAGCC, for which the “PBM E-score” value turned out to be -0.0802. TATGCTCA: the “PBM E-score” value was 0.0368. In the case of ATGACCAC, the “PBM E-score” value was 0.176. As for CTATTGGA, the figure is -0.0419.
